Measured values published in the supplement of paper PMC3545927.
The list shows a part of the results. How many sequences the whole screen found active is unknown.

Target: furin, P09958
Experiment: furin cleavage Z-score vs untreated control; higher = more cleavage, active = 3.5 or more, inactive = 1 or less, 8 variable residues between constant flanks
Method in brief: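 Sequencing of released DNA, tagged with adapters by PCR, gave read counts used as abundance. That DNA was freed when purified furin cut N-terminally bead-bound 8-mer peptides fused to a cDNA oligonucleotide, in 0.01 ml reactions at 1:10 enzyme:substrate in 50 mM HEPES pH 7.5 with CaCl2 and NaCl, lasting 7.5, 15 or 30 min. The cleavage Z-score was the lowess-adjusted log count versus furin-free reactions, scaled by median absolute deviation.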

furin, P09958, sequence (P09958 whole entry): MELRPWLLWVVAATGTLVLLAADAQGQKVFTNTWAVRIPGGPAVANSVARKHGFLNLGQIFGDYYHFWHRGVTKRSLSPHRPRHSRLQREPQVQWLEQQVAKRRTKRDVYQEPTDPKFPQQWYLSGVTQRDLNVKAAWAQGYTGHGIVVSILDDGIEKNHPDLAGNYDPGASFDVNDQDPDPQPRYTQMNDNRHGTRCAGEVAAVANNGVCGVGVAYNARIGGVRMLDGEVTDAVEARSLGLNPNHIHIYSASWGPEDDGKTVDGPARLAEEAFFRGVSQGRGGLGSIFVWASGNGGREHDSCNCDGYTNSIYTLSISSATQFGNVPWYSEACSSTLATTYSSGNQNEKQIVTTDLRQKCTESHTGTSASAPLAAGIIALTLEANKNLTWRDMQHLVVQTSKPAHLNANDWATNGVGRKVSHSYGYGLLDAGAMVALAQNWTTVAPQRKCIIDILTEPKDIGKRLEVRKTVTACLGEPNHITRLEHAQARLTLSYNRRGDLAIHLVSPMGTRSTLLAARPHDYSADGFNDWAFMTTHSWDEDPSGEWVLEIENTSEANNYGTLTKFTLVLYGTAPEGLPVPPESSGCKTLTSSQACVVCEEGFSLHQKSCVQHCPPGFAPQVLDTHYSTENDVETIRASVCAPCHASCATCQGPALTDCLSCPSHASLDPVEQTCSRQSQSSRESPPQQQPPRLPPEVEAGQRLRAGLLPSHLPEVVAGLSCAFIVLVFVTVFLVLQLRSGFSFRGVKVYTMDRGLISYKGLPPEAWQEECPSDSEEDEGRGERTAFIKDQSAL

Row | Sequence | furin cleavage Z-score (7.5 min) | furin cleavage Z-score (15 min) | furin cleavage Z-score (30 min)
1 | CALEVLFQGPAGNASASA [NG9] | -2.01 (inactive) | -0.768 (inactive) | -2.01 (inactive)
2 | CAEVVESTWVAGNASASA [HC133] | 0.708 (inactive) | -0.27 (inactive) | -1.67 (inactive)
3 | CADHMEECSQAGNASASA [HC1815] | -0.251 (inactive) | -0.239 (inactive) | -0.816 (inactive)
4 | CACRAAGLQDAGNASASA [HC1522] | -0.902 (inactive) | -1.39 (inactive) | -1.09 (inactive)
5 | CASTLCSAHLAGNASASA [HC2505] | 0.374 (inactive) | 0.0643 (inactive) | -1.17 (inactive)
6 | CARIFRHSSVAGNASASA [FS-2949] | 1.97 | 0.695 (inactive) | 1.03
7 | CARDRRSPAEAGNASASA [FS-3152] | 10.2 (active) | 8.19 (active) | 8.7 (active)
8 | CARPRRGIIFAGNASASA [FS-3021] | 1.06 | 1.16 | 5.75 (active)
9 | CARIFRSIKQAGNASASA [FS-2148] | 0.0894 (inactive) | 2.91 | 5.31 (active)
10 | CARPRRQGEVAGNASASA [FS-3023] | 0.519 (inactive) | 0.202 (inactive) | 0.396 (inactive)
11 | CAWYELTPAEAGNASASA [HC924] | -1.27 (inactive) | -1.36 (inactive) | 1.04
12 | CARIFRSSDFAGNASASA [FS-2030] | 0.78 (inactive) | -0.809 (inactive) | 0.131 (inactive)
13 | CARPRRSEKQAGNASASA [FS-1965] | 3.36 | 4.62 (active) | 3.66 (active)
14 | CARDLRGLAEAGNASASA [FS-2904] | -1.94 (inactive) | 0.23 (inactive) | 0.275 (inactive)
15 | CAAARALAHGAGNASASA [HC234] | 0.0166 (inactive) | -0.81 (inactive) | 0.0305 (inactive)
16 | CAEVPCHRPTAGNASASA [HC2418] | 0.387 (inactive) | -0.0389 (inactive) | 0.307 (inactive)
17 | CASTSCSAHLAGNASASA [HC2517] | 0.382 (inactive) | 1.16 | 0.668 (inactive)
18 | CAAEITGHVKAGNASASA [HC1177] | 0.655 (inactive) | 2.37 | 0.185 (inactive)
19 | CARPRRSSTQAGNASASA [FS-3025] | 6.4 (active) | 8.65 (active) | 6.89 (active)
20 | CARPRRGSTAAGNASASA [FS-2743] | 0.592 (inactive) | 0.93 (inactive) | 0.391 (inactive)
21 | CARPRRRYYPAGNASASA [FS-1763] | 0.0891 (inactive) | 0.798 (inactive) | -1.17 (inactive)
22 | CARPRRSPAQAGNASASA [FS-1764] | 9.55 (active) | 11 (active) | 8.87 (active)

Row | Sequence | furin cleavage Z-score (7.5 min) | furin cleavage Z-score (15 min) | furin cleavage Z-score (30 min)
23 | CARPRRPASPAGNASASA [FS-2581] | 0.54 (inactive) | -0.0908 (inactive) | -2 (inactive)
24 | CARPRRSTSPAGNASASA [FS-3026] | 10.5 (active) | 9.5 (active) | 8.81 (active)
25 | CARDLAVAVEAGNASASA [HC643] | 1.07 | -0.796 (inactive) | 1.14
26 | CADARRSPDQAGNASASA [FS-2627] | -0.496 (inactive) | -1.36 (inactive) | -0.54 (inactive)
27 | CARDRRQATEAGNASASA [FS-1692] | 3.4 | 4.98 (active) | 3.64 (active)
28 | CAEVPCHRPHAGNASASA [HC2415] | 0.403 (inactive) | -0.336 (inactive) | 0.894 (inactive)
29 | CAADAILHTPAGNASASA [HC269] | 0.255 (inactive) | -1.84 (inactive) | -0.719 (inactive)
30 | CAIEPRSFSQAGNASASA [TR3] | -0.606 (inactive) | -1.14 (inactive) | -0.409 (inactive)
31 | CATTPKSGSWAGNASASA [HC51] | -0.56 (inactive) | -0.574 (inactive) | -0.879 (inactive)
32 | CARPRRSIVFAGNASASA [FS-3229] | 4.51 (active) | 5.67 (active) | 7.41 (active)
33 | CAKPARLIVFAGNASASA [HC1448] | 0.00411 (inactive) | -1.12 (inactive) | -1.48 (inactive)
34 | CARPRRYLYQAGNASASA [FS-2285] | 3.25 | 3.5 | 5.12 (active)
35 | CASRPCSAHLAGNASASA [HC2493] | 0.596 (inactive) | 1.57 | 0.79 (inactive)
36 | CARRSRAASVAGNASASA [FS-1839] | 1.46 | 1.72 | 3.72 (active)
37 | CARRDRSTSIAGNASASA [FS-3203] | -0.171 (inactive) | 0.756 (inactive) | 1.79
38 | CALRKRSSSTAGNASASA [FS-3179] | 0.00727 (inactive) | 0.0326 (inactive) | -0.921 (inactive)
39 | CARRRRSSSTAGNASASA [FS-3068] | 8.2 (active) | 7.85 (active) | 5.87 (active)
40 | CARRRRSSSVAGNASASA [FS-2299] | 3.15 | 3.17 | 3.52 (active)
41 | CARSFRTASVAGNASASA [FS-3078] | 0.727 (inactive) | 0.141 (inactive) | 1.09
42 | CADDEVVTSTAGNASASA [HC2291] | 0.608 (inactive) | 0.354 (inactive) | -0.134 (inactive)
43 | CARRNRSTSTAGNASASA [FS-2072] | 4.22 (active) | 6.96 (active) | 4.29 (active)
